Our source for the potency estimated from few doses values is PMC11062922 (Nature Chemical Biology, 2023).

Holding throughout (design): species or system human, MV4-11 + K-562 + COLO205 + SK-N-BE2 + OVCAR-8
The test system of one test is COX5A. Particulars: read-out: apparent Kd; compound concentrations: 100 nM and 1000 nM (sheet 'Samples'), CATDS: 0.15625736744525701; n = 1.
Another test relates to DDR1. Particulars: read-out: apparent Kd, n = 1.
In the next test the test system is DDR2. Particulars: read-out: apparent Kd, n = 1.
The subject of another test is FLT3. Particulars: read-out: apparent Kd, n = 1.
The subject of a further test is NNT. Particulars: read-out: apparent Kd; compound concentrations: 100 nM and 1000 nM (sheet 'Samples'), CATDS: 0.115819369976432; n = 1.
In the next test the test system is PDXK. Particulars: read-out: apparent Kd; compound concentrations: 100 nM and 1000 nM (sheet 'Samples'), CATDS: 0.115099137531036; n = 1.
The subject of a further test is RET. Particulars: read-out: apparent Kd, compound concentrations: 100 nM and 1000 nM (sheet 'Samples'), n = 1.
For another test, the system named is ZAK. Particulars: read-out: apparent Kd, n = 1.
For another test, the system named is CSNK2A1;CSNK2A3. Particulars: read-out: apparent Kd; compound concentrations: 100 nM and 1000 nM (sheet 'Samples'), CATDS: 0.17522676424385999; n = 1.
In a further test the test system is CSNK2A2. Particulars: read-out: apparent Kd; compound concentrations: 100 nM and 1000 nM (sheet 'Samples'), CATDS: 0.185061390376627; n = 1.
The test system of another test is FECH. Particulars: read-out: apparent Kd; compound concentrations: 100 nM and 1000 nM (sheet 'Samples'), CATDS: 0.167574298527637; n = 1.
Another test concerns NQO2. Particulars: read-out: apparent Kd; compound concentrations: 100 nM and 1000 nM (sheet 'Samples'), CATDS: 0.179467556500614; n = 1.
A further test relates to FLT4. Particulars: read-out: apparent Kd, compound concentrations: 100 nM and 1000 nM (sheet 'Samples'), n = 1.
In the next test the test system is PDGFRB. Particulars: read-out: apparent Kd; compound concentrations: 100 nM and 1000 nM (sheet 'Samples'), CATDS: 0.14329981050248; n = 1.
A further test deals with T1, DJA1.
T1 construct: gene DNAJA1
Particulars: read-out: apparent Kd; compound concentrations: 100 nM and 1000 nM (sheet 'Samples'), CATDS: 0.31646295058989898; n = 1.

Another test deals with EGFR. Particulars: read-out: apparent Kd; compound concentrations: 100 nM and 1000 nM (sheet 'Samples'), CATDS: 7.48044992603729E-2; n = 1.
For the next test, the system named is HCK. Particulars: read-out: apparent Kd; compound concentrations: 100 nM and 1000 nM (sheet 'Samples'), CATDS: 0.11641359939997301; n = 1.
In a further test the test system is LYN. Particulars: read-out: apparent Kd; compound concentrations: 100 nM and 1000 nM (sheet 'Samples'), CATDS: 9.0520394407802393E-2; n = 1.
The subject of another test is MAPK11. Particulars: read-out: apparent Kd; compound concentrations: 100 nM and 1000 nM (sheet 'Samples'), CATDS: 7.53995695049028E-2; n = 1.
The subject of the next test is RIPK3. Particulars: read-out: apparent Kd; compound concentrations: 100 nM and 1000 nM (sheet 'Samples'), CATDS: 9.4746109979172405E-2; n = 1.
The next test has as its system TAOK3. Particulars: read-out: apparent Kd; compound concentrations: 100 nM and 1000 nM (sheet 'Samples'), CATDS: 7.5717255281347595E-2; n = 1.
The test system of the next test is TNK1. Particulars: read-out: apparent Kd; compound concentrations: 100 nM and 1000 nM (sheet 'Samples'), CATDS: 0.107193891906807; n = 1.
In a further test the test system is YES1. Particulars: read-out: apparent Kd; compound concentrations: 100 nM and 1000 nM (sheet 'Samples'), CATDS: 0.13069382201385599; n = 1.
The test system of another test is GARS. Particulars: read-out: apparent Kd; compound concentrations: 100 nM and 1000 nM (sheet 'Samples'), CATDS: 0.27158737746623501; n = 1.
Another test relates to NTRK1. Particulars: read-out: apparent Kd; compound concentrations: 100 nM and 1000 nM (sheet 'Samples'), CATDS: 0.40728649446902998; n = 1.
The test system of another test is CSNK1D. Particulars: read-out: apparent Kd; compound concentrations: 100 nM and 1000 nM (sheet 'Samples'), CATDS: 0.216607074037657; n = 1.
The test system of another test is MAPK14. Particulars: read-out: apparent Kd; compound concentrations: 100 nM and 1000 nM (sheet 'Samples'), CATDS: 0.25122803409734401; n = 1.
The test system of the next test is MAPKAPK2. Particulars: read-out: apparent Kd; compound concentrations: 100 nM and 1000 nM (sheet 'Samples'), CATDS: 0.38711156152007697; n = 1.
The subject of a further test is RPS6KA1. Particulars: read-out: apparent Kd; compound concentrations: 100 nM and 1000 nM (sheet 'Samples'), CATDS: 0.20748336668369699; n = 1.
The subject of a further test is JAK2. Particulars: read-out: apparent Kd; compound concentrations: 100 nM and 1000 nM (sheet 'Samples'), CATDS: 0.17425354278837099; n = 1.
A further test relates to PIK3CA. Particulars: read-out: apparent Kd; compound concentrations:100 nM and 1000 nM (sheet 'Samples'); n = 1.
A further test deals with PIK3CD. Particulars: read-out: apparent Kd; compound concentrations:100 nM and 1000 nM (sheet 'Samples'); n = 1.
The test system of the next test is SMC4. Particulars: read-out: apparent Kd; compound concentrations:100 nM and 1000 nM (sheet 'Samples'); n = 1.
Setting [1] is: compound concentrations:100 nM and 1000 nM (sheet 'Samples').

Like-named read-outs stand apart in the source and are kept apart here.

Consider `COC(=O)Nc1nc2cc(Oc3ccc(NC(=O)Nc4cccc(Br)c4)cc3)ccc2[nH]1.Cl` [GW694234A], for which the potency estimated from few doses is 463 nM in the test with COX5A; 217 nM in the test with DDR1 (compound concentrations: 100 nM and 1000 nM (sheet 'Samples'), CATDS: 0.25244983438360302); 865 nM in the test on DDR2 (compound concentrations: 100 nM and 1000 nM (sheet 'Samples'), CATDS: 0.115124869581512); 777 nM in the test on FLT3 (compound concentrations: 100 nM and 1000 nM (sheet 'Samples'), CATDS: 0.12065000979252); 853 nM in the test with NNT; 865 nM in the test on PDXK. For the same compound, the potency estimated from few doses in the test with RET (CATDS: 0.12937404694589899) was 668 nM; in the test on ZAK (compound concentrations: 100 nM and 1000 nM (sheet 'Samples'), CATDS: 8.61130704510496E-2), 2040 nM.
For the compound `O=C1N=C(NCCc2ccc(Br)cc2)S/C1=C\c1ccc2ncccc2c1` [RO4508334-000], the potency estimated from few doses is 1740 nM in the test on CSNK2A1;CSNK2A3; 1520 nM in the test on CSNK2A2; 1950 nM with FECH; 345 nM in the test on FLT3 (compound concentrations: 100 nM and 1000 nM (sheet 'Samples'), CATDS: 0.42553970171458699); 1640 nM with NQO2.
Consider `Cc1c2ccc(N(C)c3ccnc(Nc4cccc(S(N)(=O)=O)c4)n3)cc2nn1C.Cl` [GW771127A], for which the potency estimated from few doses is 397 nM with DDR1 (compound concentrations: 100 nM and 1000 nM (sheet 'Samples'), CATDS: 0.23686059185109401); 1670 nM in the test on DDR2 (compound concentrations: 100 nM and 1000 nM (sheet 'Samples'), CATDS: 0.144406437385246); 51.7 nM in the test with FLT4 (CATDS: 0.67629550242263303); 1720 nM in the test with PDGFRB; 746 nM with RET (CATDS: 0.185315990587263).
Take `O=C(Nc1cccc(-c2nn3ncccc3c2-c2ccnc(Nc3ccccc3)n2)c1)c1c(F)cccc1F` [GSK198271A]: the potency estimated from few doses with DDR1 (compound concentrations: 100 nM and 1000 nM (sheet 'Samples'), CATDS: 0.101729312677661) was 711 nM; in the test with DJA1 it was 111 nM; in the test on EGFR, 1600 nM; with HCK it was 537 nM; in the test on LYN, 933 nM; in the test with MAPK11, 1560 nM. Also, the potency estimated from few doses in the test with RIPK3 was 836 nM; in the test with TAOK3 it was 1540 nM; with TNK1, 635 nM; with YES1 it was 431 nM.
For `Cc1cn(-c2cc(NC(=O)c3ccc4c(c3)CN(c3cncnc3)C[C@@H]4C)cc(C(F)(F)F)c2)cn1` [D2202-1], the potency estimated from few doses in the test with DDR1 (setting [1]) was 494 nM; in the test on DDR2 (setting [1]) it was 915 nM.
For the compound `FC(F)(F)c1ccc(-c2nn3ncccc3c2-c2ccnc(Nc3ccccc3)n2)cc1` [GW828206X], the potency estimated from few doses in the test on DDR1 (compound concentrations: 100 nM and 1000 nM (sheet 'Samples'), CATDS: 0.34932428035118401) is 1130 nM; with GARS, 2010 nM; in the test on NTRK1, 854 nM.
`Nc1nc(-c2ccccc2F)c(-c2ccnc3ccccc23)s1` [GW560459X]: the potency estimated from few doses was 1180 nM in the test on CSNK1D, 843 nM in the test on MAPK14, 389 nM with MAPKAPK2 and 1320 nM in the test with RPS6KA1.
As to `CN(c1ccc2c(c1)nc(NCc1ccccc1)n2C)c1ccnc(Nc2ccc(CS(C)(=O)=O)cc2)n1.Cl` [GW811603A], the potency estimated from few doses in the test on DDR1 (compound concentrations: 100 nM and 1000 nM (sheet 'Samples'), CATDS: 0.142121036969732) was 962 nM; with FLT3 (compound concentrations: 100 nM and 1000 nM (sheet 'Samples'), CATDS: 0.139763894659995) it was 1030 nM; in the test on FLT4 (CATDS: 0.42297219111770701), 63.4 nM; in the test with JAK2 it was 465 nM; in the test on RET (CATDS: 0.369571760306865), 79.9 nM.
Turning to `COC(=O)Nc1nc2cc(Oc3ccc(NC(=O)Nc4cccc(SC)c4)cc3)ccc2[nH]1.Cl` [GW697999A], the potency estimated from few doses was 194 nM with DDR1 (setting [1]); 618 nM in the test with DDR2 (setting [1]); 332 nM in the test on FLT3 (setting [1]); 205 nM with PIK3CA; 92.1 nM in the test on PIK3CD; 2010 nM with SMC4. Besides, in the test with ZAK (setting [1]), the potency estimated from few doses was 1910 nM.
